A short description of test [1]: NCI Yeast Anticancer Drug Screen. Data for the rad50 strain (AID 155).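 Also: 0% = growth of vehicle-only cultures of the same strain.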 Conditions: S. cerevisiae rad50 strain growth inhibition; at 50.0 µM; stronger effect = higher value. An outline of the steps: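 Compounds were tested on a yeast strain with an engineered DNA damage repair alteration; the reported value is growth inhibition normalised to vehicle treatment.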
Test [2] can be described thus: NCI Yeast Anticancer Drug Screen. Data for the mec2-1 strain (AID 157). Conditions: S. cerevisiae mec2-1 strain, at 50.0 µM, stronger effect = higher value. The gist of the method: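 Cells of the genetically defined mec2-1 yeast strain are incubated with test compound. Inhibition of growth is calculated against vehicle-treated controls.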
Test [3] is described as follows: NCI Yeast Anticancer Drug Screen. Data for the sgs1 mgt1 strain (AID 161).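 Also: 0% = growth of cultures given vehicle only.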 As to conditions: S. cerevisiae sgs1 mgt1 strain, at 50.0 µM, stronger effect = higher value. An outline of the steps:
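Test agents were incubated with a DNA-repair-mutant yeast strain. Growth was then read and compared against vehicle-treated controls.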

The nature of test [4]: NCI Yeast Anticancer Drug Screen. Data for the cln2 rad14 strain (AID 165).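 Also: 0% = growth equal to vehicle treated cultures.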 As to conditions: S. cerevisiae cln2 rad14 strain, at 50.0 µM, stronger effect = higher value. The gist of the method:
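The screen exposed genetically defined yeast (cln2 rad14) to test compounds and scored growth inhibition relative to vehicle-treated controls.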

A short description of test [5]: NCI Yeast Anticancer Drug Screen. Data for the bub3 strain (AID 167). Conditions: S. cerevisiae bub3 mutant strain, at 50.0 µM, stronger effect = higher value. The gist of the method: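 Growth of a checkpoint-deficient yeast mutant is measured after compound exposure. Values represent inhibition relative to vehicle.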
Test [6] in a line: NCI Yeast Anticancer Drug Screen. Data for the mlh1 rad18 strain (AID 175). As to conditions: S. cerevisiae mlh1 rad18 strain growth inhibition; at 50.0 µM; stronger effect = higher value. An outline of the steps: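 Compound-treated yeast growth, normalised to vehicle controls. Strain bears defined DNA repair mutations.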

This is part of a sample that, as a whole, favours compounds with a hit. Of some 79,000 tested, about 15% had one in any assay. A number with no mark means an inactive call. The source made the active and inactive calls. Rule as the data show it: active = growth inhibition above about 70%; inactive = the rest.

Take `CCCCOP(=O)(Cc1ccc(Cl)cc1Cl)OCCCC`: the growth inhibition in test [1] is 99.5% (active); in test [2], 99.7% (active); in test [3], 99.5% (active); in test [4], 99% (active); in test [5], 99.4% (active); in test [6], 99.5% (active).

`CCCCN1C(=O)C(=O)N(CCc2ccc(OC)c(OC)c2)C1=O`: the growth inhibition in test [1] was 28%; in test [2] it was 5.8%; in test [3], 11.9%; in test [4], 18.7%; in test [5], 1.35%; in test [6], 18.1%.

Turning to `Oc1ccc(OCc2ccccc2)cc1CN1CCOCC1`, the growth inhibition was 17.2% in test [1]; 7.85% in test [2]; 27.3% in test [3]; 7.15% in test [4]; 22.9% in test [5]; 34.5% in test [6].

As for `CN(c1ncc(Cc2cnc(N(C)C3CCN(Cc4ccccc4)CC3)nc2)cn1)C1CCN(Cc2ccccc2)CC1`, the growth inhibition in test [1] was -0.75%; in test [2], -5.95%; in test [3], -12.8%; in test [4], -7.95%; in test [5], -2.95%; in test [6] it was -21.8%.

As for `N#CC(C(=O)CCC(=O)Nc1ccc(Cl)c(Cl)c1)c1ccc(Cl)cc1` (stereo unspecified), the growth inhibition in test [1] was -12.9%; in test [2], -29.9%; in test [3], 18.1%; in test [4], 15.4%; in test [5], 8.4%; in test [6], -2.2%.

With `CC(=O)OCC(=O)[C@@]1(O)CC[C@H]2[C@@H]3C[C@@H](C)[C@@]4(O)CC5(CC[C@]4(C)[C@H]3[C@@H](O)C[C@@]21C)OCC(C)(C)CO5`, the growth inhibition was 0.35% in test [1]; 16.2% in test [2]; 27.1% in test [3]; 28.6% in test [4]; -6.2% in test [5]; -11.2% in test [6].

On to `Cn1c2ccccc2c(=O)c2c(O)cc3c(c21)CC(C1(C)CO1)O3` (stereo unspecified), for which the growth inhibition in test [1] is 86.2% (active); in test [2], 79.6% (active); in test [3] it was 72% (active); in test [4], 80.7% (active); in test [5], 42.5%; in test [6], 83.1% (active).

For `CC/C(=N/O)C(C)C(=O)CCC(=O)Nc1ccc(Cl)cc1` (stereo unspecified), the growth inhibition in test [1] was -11.6%; in test [2], -7%; in test [3], 0.15%; in test [4], 7.35%; in test [5], 8.15%; in test [6], -5.65%.

In the case of `CC(=O)O[C@H]1CC[C@@]2(C)C(=CC[C@H]3[C@@H]4CC[C@H](c5cc(C(F)(F)F)n(C(C)=O)n5)[C@@]4(C)CC[C@@H]32)C1`, the growth inhibition in test [1] was 11.3%; in test [2] it was -6.7%; in test [3], -40.6%; in test [4], 2.55%; in test [5] it was -19.6%; in test [6], 12.4%.

For the compound `CCc1cc(CSc2ccc(Cl)cc2)ccc1N`, the growth inhibition is 98.5% (active) in test [1]; 99% (active) in test [2]; 98.8% (active) in test [3]; 97.2% (active) in test [4]; 98% (active) in test [5]; 98.2% (active) in test [6].

`CCC(C)[N-]c1cccc[n+]1[O-].CCC(C)[N-]c1cccc[n+]1[O-].[Cu+2]` (stereo unspecified): the growth inhibition in test [1] was 8.3%; in test [2], -3.9%; in test [3] it was -9.8%; in test [4], -2%; in test [5], -18.3%; in test [6], -18.4%.

`CC(=O)C1C(=O)C(=O)N(c2ccc(Br)cc2)C1=O` (stereo unspecified): the growth inhibition in test [1] is -33.5%; in test [2], -12.6%; in test [3], -14.3%; in test [4], -9.8%; in test [5], -24.4%; in test [6] it was -38%.

Consider `NC(=O)c1nnsc1NC=O`, for which the growth inhibition in test [1] was 15.2%; in test [2], 7.95%; in test [3], -40.7%; in test [4], -0.2%; in test [5], -26.1%; in test [6], -29.8%.

On to `NC12CC3CC(C1)CC(Cl)(C3)C2`, for which the growth inhibition was -12.6% in test [1]; -26.9% in test [2]; -32.4% in test [3]; -3.5% in test [4]; -35.9% in test [5]; 4.1% in test [6].

Regarding `OC1CCCCC1C1CCCCC1` (stereo unspecified), the growth inhibition is 28.9% in test [1]; 4.45% in test [2]; 15.2% in test [3]; 22.3% in test [4]; -4.4% in test [5]; 26.7% in test [6].

In the case of `COc1ccc(S(=O)(=O)N/N=C/C(=O)OCOC(=O)C(C)(C)C)cc1`, the growth inhibition in test [1] is 1.55%; in test [2] it was -11.8%; in test [3], -5.1%; in test [4] it was 8.55%; in test [5], -25.9%; in test [6], 19.1%.

With `Clc1ccc(SCSc2ccc(Cl)cc2)cc1`, the growth inhibition is 16.8% in test [1]; -7.35% in test [2]; 6.5% in test [3]; -33.5% in test [4]; 6.45% in test [5]; -0.85% in test [6].

On to `CC1CC(C)(C)OC(C2CC=CCC2)O1` (stereo unspecified), for which the growth inhibition in test [1] was -12.7%; in test [2], -19.6%; in test [3], -13.8%; in test [4] it was -1.95%; in test [5], 2.35%; in test [6] it was 2.7%.

Consider `O=[N+]([O-])c1ccc(Cl)c(OCCCBr)c1`, for which the growth inhibition was 10.3% in test [1]; 39.5% in test [2]; 48.6% in test [3]; 14.9% in test [4]; 57.2% in test [5]; 70.3% (active) in test [6].

With `Cc1cc2c(C(C)C)c(O)c(O)c(C=Nc3ccc4ccccc4c3)c2c(O)c1-c1c(C)cc2c(C(C)C)c(O)c(O)c(C=Nc3ccc4ccccc4c3)c2c1O`, the growth inhibition in test [1] was 7.3%; in test [2], -5.2%; in test [3], -6.15%; in test [4], -42.1%; in test [5], -4.6%; in test [6] it was 1.2%.

With `CC(C)CC1=C(C(=O)c2ccoc2)CC(C)C1` (stereo unspecified), the growth inhibition in test [1] is 6.55%; in test [2], -7.6%; in test [3] it was -18.9%; in test [4] it was 12.1%; in test [5], 25.9%; in test [6], -7.1%.

For the origin of these results see PubChem BioAssay (NCI).
